# Source: PubChem BioAssay (NCI)
# Compounds without any hit were thinned out: in the full panel of roughly 83,000, 20% have a hit.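 Method: cells in 96-well plates; compound added at one concentration; 48 h incubation; percent growth measured; values under 10 scored active.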 Values without a mark were called inactive. Active and inactive are the calls of the source.
# How the values were obtained:
# Assay in all cases: NCI-60 one-dose screen, 48 h (100 = growth as untreated, 0 = no growth, -100 = all killed)
# Settings in all cases: 10 µM unless noted
# NCI-H23 lung = test system: NCI-H23 lung
# NCI-H226 lung = test system: NCI-H226 lung
# NCI-H322M lung = test system: NCI-H322M lung
# HOP-62 NSCLC = test system: HOP-62 NSCLC
# NCI-H460 lung = test system: NCI-H460 lung
# HOP-92 NSCLC = test system: HOP-92 NSCLC
# NCI-H522 lung = test system: NCI-H522 lung
# A549/ATCC NSCLC = test system: A549/ATCC NSCLC
# 786-0 renal = test system: 786-0 renal
# COLO 205 colon = test system: COLO 205 colon
# DU-145 prostate = test system: DU-145 prostate
# K-562 leukemia = test system: K-562 leukemia
# MALME-3M melanoma = test system: MALME-3M melanoma
# MDA-MB-231 breast = test system: MDA-MB-231 breast
# RXF 393 renal = test system: RXF 393 renal
# SF-268 CNS = test system: SF-268 CNS
# SF-295 CNS = test system: SF-295 CNS
# SF-539 CNS = test system: SF-539 CNS
# UACC-257 melanoma = test system: UACC-257 melanoma
# M14 melanoma = test system: M14 melanoma
SMILES,growth (NCI-H23 lung),growth (NCI-H226 lung),growth (NCI-H322M lung),growth (HOP-62 NSCLC),growth (NCI-H460 lung),growth (HOP-92 NSCLC),growth (NCI-H522 lung),growth (A549/ATCC NSCLC),growth (786-0 renal),growth (COLO 205 colon),growth (DU-145 prostate),growth (K-562 leukemia),growth (MALME-3M melanoma),growth (MDA-MB-231 breast),growth (RXF 393 renal),growth (SF-268 CNS),growth (SF-295 CNS),growth (SF-539 CNS),growth (UACC-257 melanoma),growth (M14 melanoma)
O=C1C=CC2(O)OC/C(=C\c3ccccc3)C(O)=C2C1=O (stereo not given),36.1%,81%,72.2%,5.5% (active),29.1%,-3.3% (active),-73.1% (active),42.2%,-41.3% (active),36.2%,24.2%,5.02% (active),-37.8% (active),-22.4% (active),-64.7% (active),19.1%,74.8%,-38.8% (active),65.9%,27%
CN1CC(c2ccc(Br)cc2)C(C(=O)c2ccc(Br)cc2)C12C(=O)Nc1ccccc12 (stereo not given),67.7%,73.5%,89.9%,69%,73.3%,70.2%,58.2%,59.2%,79.2%,76.6%,83.5%,44.8%,81.7%,81.7%,69.7%,69.5%,78.5%,90.5%,85.5%,76%
Fc1cccc(-c2nc(-c3c[nH]c4ncccc34)cs2)c1,64.2% [100 µM],53.1% [100 µM],59.1% [100 µM],48.9% [100 µM],40.5% [100 µM],38.3% [100 µM],81.5% [100 µM],33.9% [100 µM],62.3% [100 µM],76.9% [100 µM],63.8% [100 µM],94% [100 µM],0.186% [100 µM] (active),44.6% [100 µM],51.7% [100 µM],45.5% [100 µM],17.2% [100 µM],56.1% [100 µM],99.3% [100 µM],22.2% [100 µM]
COC(=O)c1nc(-c2ccccc2)oc1S(=O)(=O)N1CCCC(C)C1 (stereo not given),87.8%,90.6%,90.2%,107%,102%,72.7%,28.6%,96.8%,59.1%,67.7%,91.3%,17.7%,78.2%,76.8%,78.8%,85.8%,108%,85%,82.3%,39.3%
Cc1nc2sc(C(=O)Nc3ccccn3)c(N)c2cc1C(C)O (stereo not given),84.3%,85.8%,83.1%,63.9%,80.2%,74.3%,59.9%,82%,82.1%,75.1%,103%,31.1%,97.9%,59.1%,71.2%,83.6%,65.1%,59.8%,81.6%,49.3%
Cc1cc(O)c(=O)cc2c1C[C@H]1CC(C)(C)/C=C/C[C@]3(C)Oc4cc(=O)c(O)cc(C)c4C[C@H]3C[C@H](O)[C@@]1(C)O2,-16.7% (active),11.9%,24.3%,0.636% (active),-6.53% (active),2.97% (active),-24.9% (active),-7.87% (active),-1.45% (active),-14.7% (active),22.3%,1.9% (active),0.782% (active),13.5%,19.8%,18.5%,3.52% (active),6.95% (active),-6.56% (active),-34% (active)
COc1ccc(Oc2ccc(/C=C/C(=O)c3cc4ccccc4oc3=O)cc2)cc1,81%,92.2%,84.5%,85.6%,102%,58.2%,65.1%,95.2%,108%,120%,101%,78.7%,94.2%,76%,100%,80.9%,104%,92.5%,93.3%,90.5%
COc1ccc(CN2C(=O)OC(C)(COC(C)=O)C2=O)cc1 (stereo not given),108%,98.1%,99%,106%,111%,100%,91.4%,94.5%,106%,119%,107%,94.5%,102%,103%,105%,102%,99.7%,96%,100%,105%
CN1CCOCCN(C)Cc2ccc3ccc(cc3c2)CN(C)CCOCCN(C)Cc2ccc3ccc(cc3c2)C1,90.2%,111%,99.6%,91.8%,59.5%,85.8%,110%,96.3%,75.8%,94.6%,57.8%,-10.3% (active),68.8%,70.8%,75.9%,84.9%,103%,79.3%,110%,99.4%
Nc1nc(C(=O)N/N=C/c2ccc(F)cc2)nn1-c1ccc(S(N)(=O)=O)cc1,101%,99%,91.1%,98.8%,106%,98.9%,88.8%,95%,97.2%,112%,104%,103%,89.2%,96.4%,95.5%,95.7%,102%,98.9%,103%,99.5%
CS(=O)/C(C#N)=C\C=C\c1cccc(Cl)c1 (stereo not given),-7.77% (active),36.1%,24.1%,17.1%,3.71% (active),-5.77% (active),-9.88% (active),20%,19.2%,-22% (active),23.1%,10.3%,34.7%,40.6%,49.5%,17.2%,32.5%,17.7%,31.9%,-3.44% (active)
Clc1cccc(C2Cc3cnccc3-c3[nH]c4ccncc4c32)c1 (stereo not given),35%,52.1%,73.2%,67.3%,19.1%,39.1%,51.9%,42.9%,59.7%,23.4%,69.6%,23.6%,52.2%,44.8%,69.1%,57.7%,28.6%,65.5%,29.9%,58.4%
CCOC(=O)c1ccc[nH]1,87.7%,99.3%,84.3%,83.5%,105%,80.4%,88.4%,93%,93.1%,134%,116%,88.5%,87.7%,126%,94.1%,100%,114%,91.9%,90.8%,96.2%
COc1ccc(-c2cc(C(=O)N3N=C(c4ccc(N)cc4)CC3c3ccc(Cl)cc3)c3ccccc3n2)cc1 (stereo not given),48.1%,76.5%,52.4%,36.3%,12.8%,45.4%,-3.25% (active),16.9%,25.4%,2.76% (active),13.9%,7.4% (active),79%,44.2%,21.6%,35%,21.6%,5.56% (active),55.2%,9.68% (active)
N#Cc1nn(-c2cc(=O)[nH]c3ccc(Br)cc23)c(N)c1C#N,102%,98.4%,93.3%,83.2%,105%,-90.8% (active),78.4%,101%,97.4%,80%,117%,-12.4% (active),89.4%,85.3%,115%,108%,101%,105%,93.4%,90.1%
